These results are taken from PubChem BioAssay AID2685 (National Center for Advancing Translational Sciences (NCATS), 2010).

About 2,100 (0.66%) of roughly 320,000 compounds were called active. Not shown: some 53% with an inconclusive outcome. The call rests on the fitted dose curve; in most records, active means well fitted inhibition curve with a large enough effect in the signal ratio, with a control signal flat (not every such curve was filed as active); inconclusive means small, poorly fitted or top-dose-only effect, or effect the other way, or a change in a side signal; inactive means flat fitted curve, though single readings scatter; the % refers to the signal ratio. The entries come from a sample that favours actives as a whole.
Potency means the concentration at half of the fitted maximal effect.

The nature of the assay: qHTS Assay for Lipid Storage Modulators in Drosophila S3 Cells.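 On cell number change: cells counted by Cell Tracker Red CMTPX staining in the red channel.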 On lipid storage change, negative = inhibition: on the % scale 0 is the no-effect control and ±100 the full control effect. Conditions: BODIPY lipid droplet fluorescence, 18-24 h, cells fed with added oleic acid; cell number change: measured here: cell count max response; series mostly up to 46.1 µM; lipid storage change, negative = inhibition: at the top concentration. In outline: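 Laser-scanning cytometry quantifies lipid droplet accumulation (500–530 nm total intensity; droplet/cell object ratio) in oleic acid-fed (400 uM added) Drosophila S3 cells treated with a concentration series. 20 uM Triacsin C defined 100% inhibition.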
Turning to `O=C1C2C(C(=O)N1CCc1ccccc1)C1C=CC2C12CC2` (stereo not drawn), the Potency is 23.1 µM (active) and the cell number change is -11.6%.
For the compound `COc1cccc2cc(C(=O)N3CCN(c4ccc(C)cc4C)CC3)c(=O)oc12`, the call was inactive and the cell number change is 12.9%.
In the case of `CCC1CCCCN1CCCNC(=O)C1CCCN(c2nn3c(=O)cc(C)nc3s2)C1` (stereo not drawn), the call was inactive.
Turning to `Cc1ccc(OCC(=O)Nc2cccc(-c3nnc(-c4ccccc4)o3)c2)cc1`, the “lipid storage change, negative = inhibition” value is -1.29% (inactive) and the cell number change is 1.35%.
`O=C(c1cc(-c2ccc(Cl)cc2)on1)N1CCN(c2ccc(F)cc2)CC1`: the Potency is 20.6 µM (active) and the cell number change is 8.11%.
Consider `O=C(CSc1nc2ccccc2nc1N1CCCC1)Nc1ccc(F)cc1`, for which the “lipid storage change, negative = inhibition” value is -16.8% (inactive) and the cell number change worked out at 7.49%.
As to `O=C(O)C1CC1C(=O)N1CCN(c2ccc(Cl)c(Cl)c2)CC1` (stereo not drawn), the “lipid storage change, negative = inhibition” value is 3.52% (inactive) and the cell number change is 16.3%.
With `CCOC(=O)C1CCN(C(=O)Cn2cnc3sc(C)c(S(=O)(=O)N4CCC(C)CC4)c3c2=O)CC1`, the Potency was 0.58 µM (active) and the cell number change is 14.4%.
For `CN1/C(=C\C(=O)Nc2ccc(F)cc2)C(C)(C)c2ccccc21`, the “lipid storage change, negative = inhibition” value is -15.1% (inactive) and the cell number change was -24.5%.
In the same order, the values of `CCN(c1ccccc1)S(=O)(=O)c1cc(C(=O)O)ccc1C` are 14.4% (inactive) and -3.04%.
With `CCCC(C(=O)NC1CCCC1)N(C(=O)c1snc(C(N)=O)c1N)c1ccc(F)cc1` (stereo not drawn), the “lipid storage change, negative = inhibition” value is 23.9% (inactive) and the cell number change stood at -10.5%.
On the same counts, the results for `CC(CSc1nnnn1-c1ccccc1)Cn1c(N2CCN(C)CC2)nc2c1c(=O)[nH]c(=O)n2C` (stereo not drawn) are 4.96% (inactive) and -4.1%.
Turning to `CCc1ccc(-n2cnc3cc(C(=O)NCC(OC)OC)ccc32)cc1`, the “lipid storage change, negative = inhibition” value is 1% (inactive) and the cell number change came to 2.84%.
With `CCc1ccc(C(=O)c2cnc3ccc(OC)cc3c2N2CCN(CC)CC2)cc1`, the compound was classed as inactive and the cell number change is -13.9%.
In the case of `Cc1ccnc2nc(C(=O)Nc3nc(-c4ccccn4)cs3)nn12`, the Potency was 1.64 µM (active) and the cell number change is -16%.
On to `CCOC(=O)C(C)(C)N(Cc1cccc(C)c1)S(=O)(=O)c1ccc(Cl)c([N+](=O)[O-])c1`, for which the Potency is 16.4 µM (active) and the cell number change was -21.7%.
As for `COc1ccc(CCNC(=O)CCCn2c(=O)c3cccn3c3cccnc32)c(OC)c1`, the Potency was 16.4 µM (active) and the cell number change was -19.3%.
With `COc1ccc(CNC(=O)CN2C(=O)NC(C)(c3cccc(Br)c3)C2=O)cc1` (stereo not drawn), the “lipid storage change, negative = inhibition” value is 11.7% (inactive) and the cell number change was 15.2%.
On the same counts, the results for `COc1ccc(NC(=O)c2cc(S(=O)(=O)N3CCCCC3)ccc2OC)cc1` are -28.8% (inactive) and -15.6%.
`O=[N+]([O-])c1cc([N+](=O)[O-])c(N2CCCCCC2)cc1NCCO`: the “lipid storage change, negative = inhibition” value is -14% (inactive) and the cell number change is -19.4%.
`O=C(NCCc1ccccc1)C1CCCN1C(=O)Nc1ccc(F)cc1` (stereo not drawn): the “lipid storage change, negative = inhibition” value is 7.13% (inactive) and the cell number change is -10%.
`CC(=O)c1ccc(NC(=O)CSc2nnc(C3CC3)n2C)cc1`: the Potency was 1.84 µM (active) and the cell number change was determined as 24.2%.
Take `Cc1onc(-c2ccccc2Cl)c1C(=O)N1CCC(C)CC1`: the result was inactive and the cell number change came out at -10.5%.
Turning to `CCOC(=O)c1cnc2c(C)c(-c3ccccc3)[nH]n2c1=O`, the “lipid storage change, negative = inhibition” value was -2.41% (inactive) and the cell number change is 6.05%.
In the same order, the values of `COc1ccc(C(=O)OCc2ccc(C)cc2)cc1S(=O)(=O)N1CCOCC1` are 15.6% (inactive) and 0.435%.
In the case of `CC(=O)N1CCOc2ccc(S(=O)(=O)N3CCC(C(=O)NCc4ccc(C)cc4)CC3)cc21`, the “lipid storage change, negative = inhibition” value is -5.97% (inactive) and the cell number change is 17.2%.
On the same counts, the results for `c1ccc(NC(=NCc2ccco2)c2ccccc2)cc1` are -0.489% (inactive) and 0.492%.
Regarding `CCOc1ccc(NC(=O)C2C(c3ccccc3)C2(Cl)Cl)cc1` (stereo not drawn), the Potency was 16.4 µM (active) and the cell number change is -15.7%.
On to `CC1CCN(c2cc(C#N)c(C#N)cc2[N+](=O)[O-])CC1`, for which the Potency is 23.1 µM (active) and the cell number change stood at 0.344%.
As to `COc1ccc(NC(C)=O)cc1S(=O)(=O)NC(Cc1ccccc1)C(=O)NCc1ccccc1C` (stereo not drawn), the Potency was 1.84 µM (active) and the cell number change was -19.4%.
In the case of `COc1cc(C(=O)OCC(=O)N2CCC(Cc3ccccc3)CC2)cc(OC)c1OC`, the “lipid storage change, negative = inhibition” value is 27.5% (inactive).
Turning to `Cc1cc(C)c2nc(NC(=O)c3ccc([N+](=O)[O-])o3)sc2c1`, the “lipid storage change, negative = inhibition” value was -12.7% (inactive) and the cell number change stood at 8.03%.
As to `O=C1CCCN1c1ccc(C(=O)N(Cc2nnc(-c3ccccc3Cl)o2)C2CC2)cc1`, the compound was called inactive and the cell number change was found to be -25.6%.
In the case of `CC(C)NCCOCCSc1ccc(Cl)cc1`, the Potency was 20.6 µM (active) and the cell number change was -7.67%.
Consider `O=S(=O)(c1ccc2c(c1)N(Cc1ccc(Cl)cc1)C1CCCN21)N1CCOCC1` (stereo not drawn), for which the “lipid storage change, negative = inhibition” value was 7.79% (inactive) and the cell number change is -5.65%.
In the same order, the values of `Cc1ccc(C)c(NC(=O)CN(C)C(=O)Cc2ccccc2)c1` are 3.1% (inactive) and 0.0719%.
`N#C/C(=C\c1ccc(OCc2ccccc2)cc1)C(=O)Nc1ccc(C(=O)O)cc1`: the Potency was 20.6 µM (active) and the cell number change came out at 12.2%.
In the case of `CCn1c(NCc2ccco2)nc2c1c(=O)n(C)c(=O)n2C`, the “lipid storage change, negative = inhibition” value was 2.27% (inactive) and the cell number change is -2.38%.
Consider `O=C(Nc1cccc(-c2ccc(F)cc2)c1)C1CCCN(Cc2cccnc2)C1` (stereo not drawn), for which the “lipid storage change, negative = inhibition” value is -8.86% (inactive) and the cell number change is -21.8%.
Consider `CCC(C(=O)NCc1ccco1)N(C(=O)CNS(=O)(=O)c1ccc(C)cc1)c1ccccc1OC` (stereo not drawn), for which the “lipid storage change, negative = inhibition” value was 6.8% (inactive) and the cell number change came to -11.8%.
In the same order, the values of `N#C/C(=C\c1ccc(-c2ccccc2)cc1)c1nc(-c2ccco2)cs1` are -6.6% (inactive) and 1.16%.
With `N#Cc1c(C(F)(F)F)cc(-c2ccc(F)cc2)nc1SCC(=O)O`, the “lipid storage change, negative = inhibition” value is 17% (inactive) and the cell number change came out at 0.873%.
On the same counts, the results for `CCc1c(C)sc(NC(=S)NC(C)C2CCCO2)c1C(=O)OC` (stereo not drawn) are -1.69% (inactive) and 8%.
On to `Cc1nc2ccccn2c1C(=O)c1ccccc1`, for which the compound was classed as inactive and the cell number change was 15.8%.
For the compound `O=S(=O)(c1ccc(-c2ccccc2)cc1)N1CCCCC1`, the “lipid storage change, negative = inhibition” value was -13% (inactive) and the cell number change is 14.2%.
